# Shown are actives, neighbours in structure and some others; about 3.3% of the full set was active somewhere.
# TLR9-MyD88 block: TLR9-MyD88 interaction inhibition; CHO BLA complementation TLR9-MyD88, CCF4 FRET ratio; inhibition, % at 4.98 µM; 0.21% of 340,000 active;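 active means inhibition above the mean over all tested compounds plus 3 SD, cut at about 21% in these data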
# PRMT1 FP inh: inhibitors of human PRMT1. recombinant PRMT1, activity-based probe fluorescence polarization. AID 652257. 1.3% of 370,000 active. inhibition, % at 2.79 µM. Q99873;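 active means inhibition above about 21% made by adding two undisclosed values, limit read from the data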
# NOD2 RIPK2 PPI: blocks binding of human NOD2 to RIPK2; inhibition, % at 4.98 µM; AID 624267; O43353; CHO BLA complementation NOD2-RIPK2, CCF4 ratio; 0.38% of 360,000 active; in the data active means inhibition above about 21%
# rCAG binder: molecules binding r(CAG) RNA repeats; inhibition, % at 3 µM; r(CAG) RNA repeat, TO-PRO-1 dye displacement fluorescence; 1.3% of 370,000 active; AID 651821;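 active means inhibition above the plate cutoff, the mean of all test compounds on that plate plus 3 SD, cut at about 35% in these data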;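 further: higher means more dye released from RNA so lower well fluorescence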
# ABHD5 PLIN5 PPI: ABHD5-PLIN5 protein interaction inhibition. Split G. princeps luciferase complementation, luminescence, 4 h. inhibition, % at 4 µM. 0.78% of 360,000 active;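 active means inhibition above the mean inhibition across every tested compound plus 3 SD, cut at about 22% in these data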
# TLR4-MyD88 BLA: TLR4-MyD88 interaction inhibition in cells; 0.18% of 200,000 active; AID 861; inhibition, % at 8.4 µM; HeLa CL3-4 TLR4/MyD88 BLA complementation, FRET ratio; O00206+Q99836; in the data active means inhibition above about 25%
# TLR4 MyD88 cnf: confirmation of human TLR4-MyD88 binding inhibitors; shares compounds with TLR4-MyD88 BLA; HeLa CL3-4 BLA complementation, CCF4 FRET ratio; inhibition, % at 8.4 µM; 50% of 350 active;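 active means mean inhibition across three repeat runs above about 25% carried over from the earlier screen, limit read from the data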
# BLA inh HeLa: inhibits beta-lactamase activity, counter-screen to TLR4-MyD88 binding inhibitors. shares compounds with TLR4-MyD88 BLA. HeLa BLA reporter, CCF4 FRET ratio. inhibition, % at 8.4 µM. 63% of 350 active. AID 1237;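 active means mean inhibition over three repeats above about 26% taken from the earlier screen, limit read from the data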;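 further: HeLa cells stably expressing beta-lactamase reporter as counterscreen for TLR4-MyD88 inhibitors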
# TLR9-MyD88 cf: confirmation of human TLR9-MyD88 binding inhibitors | shares compounds with TLR9-MyD88 block | 51% of 680 active | AID 540250 | inhibition, % at 4.98 µM | CHO TLR9/MyD88 BLA complementation, CCF4 FRET ratio;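 active means mean inhibition across three repeats above about 21% taken from the earlier screen, limit read from the data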;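 further: blue over green emission ratio reports constitutive TLR9 MyD88 association via BLA complementation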
# BLA counter-1: non-selective beta-lactamase inhibitors in TLR9-MyD88 counter-screen. CHO-BLA cells, CCF4 FRET ratio, BLA reporter. inhibition, % at 4.98 µM. shares compounds with TLR9-MyD88 block. 7% of 680 active;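 active means mean inhibition above a 50% cutoff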;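 further: counterscreen of TLR9-MyD88 hits on CMV-driven BLA in CHO-K1 cells; higher means less blue over green ratio so more BLA blockade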
# TLR9 CHO tox: counter-screen for TLR9-MyD88 inhibitors: cytotoxicity in CHO cells; shares compounds with TLR9-MyD88 block; 39% of 680 active; luminescence; inhibition, % at 4.98 µM; AID 588336; in the data active means inhibition above about 11%
# ABHD5-PLIN5 conf: ABHD5-PLIN5 interaction inhibition, confirmed; shares compounds with ABHD5 PLIN5 PPI; biochemical ABHD5-PLIN5 interaction, luminescence; inhibition, % at 4 µM; 67% of 2,200 active; in the data active means inhibition above about 23%
# HNF4 split-luc: HNF4 split-luciferase signal hit, counter-screen; shares compounds with ABHD5 PLIN5 PPI; HNF4 dimerization, luminescence, biochemical; inhibition, % at 4 µM; 77% of 2,200 active; AID 651674;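 active means mean inhibition across replicate wells exceeding the computed hit threshold, cut at about 13% in these data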;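 further: light from luciferase halves that rejoin when HNF4 fusion proteins dimerize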
# NOD2-RIPK2 conf: confirmation of human NOD2-RIPK2 interaction inhibitors. shares compounds with NOD2 RIPK2 PPI. CHO cells, NOD2-RIPK2 BLA complementation, CCF4 FRET. inhibition, % at 4.98 µM. 70% of 1,200 active. AID 624370;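 active means mean inhibition across replicates above a set limit taken from the earlier primary screen, cut at about 21% in these data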
# BLA counter-2: NOD2-RIPK2 counterscreen BLA reporter activity. shares compounds with NOD2 RIPK2 PPI. CHO BLA reporter, CCF4 FRET ratio. inhibition, % at 4.98 µM. 57% of 1,200 active. AID 624371;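 active means mean inhibition above the low-control mean inhibition plus three low-control SD, cut at about 11% in these data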
# Numbers stand for hits; . = inactive; / = no result given.
SMILES,TLR9-MyD88 block,PRMT1 FP inh,NOD2 RIPK2 PPI,rCAG binder,ABHD5 PLIN5 PPI,TLR4-MyD88 BLA,TLR4 MyD88 cnf,BLA inh HeLa,TLR9-MyD88 cf,BLA counter-1,TLR9 CHO tox,NOD2-RIPK2 conf,BLA counter-2,others
COc1ccccc1/C=C1\SC(=S)N(CCC(=O)NNC(=O)c2ccccc2OC)C1=O,.,.,.,.,.,/,/,/,/,/,/,/,/,
CC/C(=N\Nc1ccc([N+](=O)[O-])cc1)c1ccccc1,22.5,/,26.8,/,.,30.8,.,34.7,.,.,.,37.8,39.7,
CN(C)CCCN1C(=O)c2cccc3c([N+](=O)[O-])ccc(c23)C1=O,70.1,.,82.3,.,.,86.2,86.0,109.4,55.1,72.4,94.7,89.6,76.7,
CCOC(=O)c1ccc(NC(=O)Cn2ncc(Cl)c(Cl)c2=O)cc1,26.7,24.5,51.8,.,.,27.4,37.4,.,24.4,.,98.9,65.5,14.4,
COCC(=O)N1CCCC(C(=O)c2ccc(-c3ccccc3)c(F)c2)C1 (configuration not stated),.,.,.,.,.,.,/,/,/,/,/,/,/,
COc1ccc(/C=c2/sc3n(c2=O)C(c2ccccc2OC)C2=C(N=3)c3ccccc3CC2)cc1O (configuration not stated),.,.,35.2,.,.,27.3,.,44.8,/,/,/,25.6,31.4,
COC(=O)CNC(c1ccccc1)c1cc(C)ccc1NS(=O)(=O)c1ccc(C)cc1 (configuration not stated),.,.,.,.,.,.,/,/,/,/,/,/,/,
Cc1ccc(C(=O)OCn2ncc(Cl)c(Cl)c2=O)cc1,29.7,.,66.2,.,.,54.5,62.4,.,27.1,.,98.4,85.0,.,
CCOC(=O)c1ccc(NC(=O)CN2CCN(C(=O)C3CCCO3)CC2)cc1 (configuration not stated),.,.,.,.,.,/,/,/,/,/,/,/,/,
O=C(NC1CC2CCCC(C1)N2Cc1ccc(F)cc1)c1ccc(F)cc1 (configuration not stated),.,.,.,.,.,/,/,/,/,/,/,/,/,
C/C(=N\Nc1ccc([N+](=O)[O-])cc1)c1ccco1,29.7,.,25.0,.,.,29.1,27.0,41.9,.,.,.,36.1,40.6,
O=C(NNC(=O)c1ccccc1OCc1ccccc1Cl)c1csc(N2CCOCC2)n1,.,.,.,.,.,/,/,/,/,/,/,/,/,
Cc1ccc(S(=O)(=O)N2[C@@H](c3ccc(Br)cc3)C(C(=O)O)=CC[C@H]2c2cccc(Cl)c2)cc1,.,.,.,.,.,/,/,/,/,/,/,/,/,
COCCN(CC(=O)NC1CCCCC1)C(=O)/C=C/C(=O)c1ccc(OC)cc1O,.,.,49.8,.,61.5,31.1,26.9,.,/,/,/,90.9,12.0,ABHD5-PLIN5 conf=101.7;HNF4 split-luc=106.1
CC(=O)Nc1nc2n(n1)C(c1ccc(F)cc1)C=C(c1ccccc1)N2 (configuration not stated),40.7,.,40.7,.,.,34.2,36.1,56.4,.,.,.,.,.,
CCCSc1cc(NCCOC(C)=O)c([N+](=O)[O-])c2nonc12,.,.,.,.,.,.,/,/,/,/,/,/,/,
CC(C)CNC(=O)COC(=O)c1c2c(nc3ccccc13)/C(=C/c1cccs1)CC2,32.4,.,37.7,.,.,45.1,43.0,70.8,40.9,.,.,64.8,73.3,
CCN(CC)c1ccc(/C=c2\sc3nc4ccccc4n3c2=O)c(O)c1,34.0,.,37.4,.,.,29.5,.,50.0,21.4,.,.,45.7,56.2,
COc1ccc(/C=C2\SC(=Nc3ccccc3OC)NC2=O)cc1,.,.,.,.,.,/,/,/,/,/,/,/,/,
CCN(CC)CC#CCC(OC)(c1ccccc1)c1ccccc1,.,.,.,.,.,.,/,/,/,/,/,/,/,
CCn1c(-c2ccccc2)c(C(=O)CCl)c2ccccc21,.,.,.,.,.,.,/,/,/,/,/,/,/,
CCCCCc1c(O)c2ccccc2[nH]c1=O,.,.,.,.,.,.,/,/,/,/,/,/,/,
Nc1nnc2cc(Br)ccc2n1,.,.,.,.,.,/,/,/,/,/,/,/,/,
CC1(C)CC(=O)C2=C(C1)OC1=C(C(=O)CC(C)(C)C1)C2c1ccc(O)cc1O,.,78.2,66.8,.,87.2,33.5,.,.,/,/,/,78.6,.,ABHD5-PLIN5 conf=102.1;HNF4 split-luc=107.9
O=C1c2ccccc2C(=O)c2c(Nc3ccc(CCO)cc3)ccc(O)c21,.,.,.,.,.,/,/,/,/,/,/,/,/,
O=[N+]([O-])c1ccc(N/N=C\c2cccn2-c2ccccc2)nc1,33.7,.,46.1,.,.,41.3,39.7,61.5,.,.,.,52.3,54.1,
CCCN(CCC)CC(O)Cn1cc(/C=C/C(=O)c2cccs2)c2ccccc21 (configuration not stated),39.7,.,38.7,.,.,39.0,32.2,62.5,20.8,.,.,45.6,44.0,
CCc1ccc(/C(C)=N\Nc2ccc([N+](=O)[O-])cc2)cc1,31.1,.,30.1,.,.,31.9,31.6,54.8,23.4,.,.,41.2,46.4,
CC(=O)N1c2ccccc2N=C(c2ccc(C(F)(F)F)cc2)C1C(=O)NC1CCCC1 (configuration not stated),/,.,.,.,.,/,/,/,/,/,/,/,/,
O=C(/C=C/c1cn(CC(O)CN2CCCCC2)c2ccccc12)c1ccccc1 (configuration not stated),.,.,.,.,.,/,/,/,/,/,/,/,/,

# Bioassay records (PubChem BioAssay)
